Assay outcomes (PubChem BioAssay)
NF-kB neuron act – activators of NF-kB expression in neurons, primary screen, cell-based, HTS; human neuronal cells, NF-kB reporter expression; active compounds read high; fold change at 12.5 µM; 190,000 tested, 1.6% active; in the data active means fold change above about 3.3
APP transl inh – inhibitors of APP translation via 5'UTR reporter, primary screen, APP 5'UTR luciferase, SH-SY5Y cells. SH-SY5Y APP 5'UTR-luciferase reporter, luminescence. inhibition, % at 2 µM. 190,000 tested, 0.82% active;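 active means inhibition above a set limit, derived from the sample mean plus 3 SD, cut at about 45% in these data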
Wee1 degr inh – Wee1 degradation inhibitors, primary screen, cell-based, HeLa, Wee1K328M-luciferase, luminescence | reporter increase, % at 5 µM | 220,000 tested, 1.2% active | Wee1-like protein kinase (Homo sapiens), P30291 | AID 1321, 2008 | HeLa Luc-Wee1K328M stability; 100% = proteasome inhibitor MG132 effect;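 active means activation above the mean of all tested compounds plus 3 SD, set per screening run, cut at about 8.8% in these data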;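 further: cells exposed to compound for 20 h before luminescence read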
Target sequence (P30291 whole entry K328M): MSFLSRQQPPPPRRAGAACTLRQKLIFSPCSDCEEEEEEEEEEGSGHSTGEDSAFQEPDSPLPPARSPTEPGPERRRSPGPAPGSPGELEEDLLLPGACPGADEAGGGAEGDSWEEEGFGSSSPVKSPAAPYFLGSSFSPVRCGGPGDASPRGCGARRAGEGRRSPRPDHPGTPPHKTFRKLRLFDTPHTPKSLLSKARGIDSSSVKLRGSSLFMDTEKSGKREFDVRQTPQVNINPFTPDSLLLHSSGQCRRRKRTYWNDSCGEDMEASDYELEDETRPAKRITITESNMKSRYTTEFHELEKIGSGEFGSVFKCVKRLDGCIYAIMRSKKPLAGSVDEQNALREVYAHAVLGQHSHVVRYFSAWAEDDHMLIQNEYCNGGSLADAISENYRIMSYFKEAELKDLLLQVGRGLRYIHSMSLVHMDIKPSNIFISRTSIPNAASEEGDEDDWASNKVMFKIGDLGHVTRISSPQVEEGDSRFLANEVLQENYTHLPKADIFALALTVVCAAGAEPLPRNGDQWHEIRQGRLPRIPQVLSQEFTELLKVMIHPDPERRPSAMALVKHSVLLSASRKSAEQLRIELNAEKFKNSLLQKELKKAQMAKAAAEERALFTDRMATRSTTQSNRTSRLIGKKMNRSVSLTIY
APP 5'UTR act – activators of APP 5'UTR luciferase reporter, primary screen, SH-SY5Y cells; SH-SY5Y APP 5'UTR luciferase reporter, luminescence; zero percent = DMSO vehicle wells; activation, % at 2 µM; 190,000 tested, 1% active; AID 1276, 2008;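 active means activation above a set limit, based on mean plus 3 SD of controls, cut at about 140% in these data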
Hsp70 activator – Hsp70 transcriptional activators, primary screen, cell-based, HeLa, Hsp70 promoter luciferase, luminescence, 10 µM. activation, % at 10 µM. AID 1203, 2008. HeLa Hsp70 promoter luciferase reporter; scaled: vehicle 0, proteasome-inhibitor control 100%. 200,000 tested, 0.04% active;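 active means activation above the mean across all tested compounds plus 3 SD, cutoff set per campaign, cut at about 5.5% in these data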
STAT1 act – STAT1 signaling activators, primary screen, cell-based, HTS, luciferase reporter; 200,000 tested, 2.6% active; NIH 3T3 STAT1-luciferase reporter, IFN-gamma, luminescence; 100% = IFN-gamma alone, no compound; activation (% of control), % at 5.5 µM; AID 932, 2007;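 active means activation above the screen-wide mean activation plus 3 SD, cut at about 130% in these data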
A number is an active result. Compounds with a hit are over-represented: about 4.8% of the library has one in this group of screens.

Screening COc1ccc(-c2cn3cc(C)ccc3n2)cc1OC returned NF-kB neuron act 5.7, APP transl inh inactive, Wee1 degr inh 10, APP 5'UTR act 184, Hsp70 activator inactive and STAT1 act 134.
`O=C(Nc1nccs1)c1c(O)c2c([nH]c1=O)CCCC2` gave Wee1 degr inh inactive.
For Cn1c(-c2ccccc2)c(/C=N/NC(=O)c2cccnc2)c2ccccc21 the results were NF-kB neuron act inactive, APP transl inh inactive, Wee1 degr inh inactive, APP 5'UTR act inactive, Hsp70 activator inactive and STAT1 act 131.
For O=C(c1ccco1)N1CCN(C(=O)c2cccc3c2C(=O)N(C2CCCCC2)C3)CC1 the results were NF-kB neuron act inactive, APP transl inh inactive, Wee1 degr inh inactive, APP 5'UTR act inactive, Hsp70 activator inactive and STAT1 act inactive.
C=CCn1c(SCc2c(C)noc2C)nc2cc(C(=O)O)ccc2c1=O was read as NF-kB neuron act inactive, APP transl inh inactive, Wee1 degr inh inactive, APP 5'UTR act inactive, Hsp70 activator inactive and STAT1 act inactive.
For COc1ccc2cc(C(=O)N/N=C/c3sc4ccccc4c3O)ccc2c1 the results were NF-kB neuron act inactive, APP transl inh inactive, Wee1 degr inh inactive, APP 5'UTR act inactive, Hsp70 activator inactive and STAT1 act inactive.
Screening CCOC(=O)c1ccc(N2CC(O)=C(c3nc4ccccc4c(=O)[nH]3)C2=N)cc1 returned NF-kB neuron act inactive, APP transl inh inactive, Wee1 degr inh inactive, APP 5'UTR act inactive, Hsp70 activator inactive and STAT1 act inactive.
O=C(Cn1ncc(N2CCOCC2)c(Br)c1=O)c1ccc(Cl)cc1 was read as NF-kB neuron act inactive, APP transl inh inactive, Wee1 degr inh inactive, APP 5'UTR act inactive, Hsp70 activator inactive and STAT1 act inactive.
Screening Cc1cccc(OCC(O)CN2CC3(C)CC2CC(C)(C)C3)c1 (configuration not stated) returned NF-kB neuron act inactive, APP transl inh 49, Wee1 degr inh inactive, APP 5'UTR act inactive, Hsp70 activator inactive and STAT1 act inactive.
Screening CN(C)c1ccc(/C=C(/C#N)C(=O)NCc2ccccc2)o1 returned NF-kB neuron act inactive, APP transl inh inactive, Wee1 degr inh inactive, APP 5'UTR act inactive, Hsp70 activator inactive and STAT1 act 128.6.
O=C(N/N=C/c1ccc(Cl)c([N+](=O)[O-])c1)c1cc(-c2ccccc2)nc2ccccc12 was read as NF-kB neuron act inactive, APP transl inh inactive, Wee1 degr inh inactive, APP 5'UTR act inactive, Hsp70 activator inactive and STAT1 act inactive.
For CC(=O)Nc1ccnc(-c2cccnc2)n1 the results were NF-kB neuron act inactive, APP transl inh inactive, Wee1 degr inh inactive, APP 5'UTR act inactive, Hsp70 activator inactive and STAT1 act inactive.
Screening CC(=O)n1nc(-c2ccccc2)nc1NCc1ccc(N(C)C)cc1 returned NF-kB neuron act inactive, APP transl inh inactive, Wee1 degr inh inactive, APP 5'UTR act inactive, Hsp70 activator inactive and STAT1 act 141.8.
Cc1ccc(C)n1-n1cnc2sc(-c3ccccc3)cc2c1=O was read as NF-kB neuron act inactive, APP transl inh inactive, Wee1 degr inh inactive, APP 5'UTR act inactive, Hsp70 activator inactive and STAT1 act inactive.
For Cc1cc(/C=N/n2cnnc2)c(C)n1-c1ccc(OCc2ccc(Cl)cc2Cl)cc1 the results were NF-kB neuron act inactive, APP transl inh 51, Wee1 degr inh inactive, APP 5'UTR act inactive, Hsp70 activator inactive and STAT1 act inactive.
Screening COc1ncnc2c1oc1ccccc12 returned NF-kB neuron act 3.3, APP transl inh inactive, Wee1 degr inh inactive, APP 5'UTR act inactive, Hsp70 activator inactive and STAT1 act 146.
For O=C(Nc1ccccc1)Nc1ccc2ocnc2c1 the results were NF-kB neuron act inactive, APP transl inh inactive, Wee1 degr inh inactive, APP 5'UTR act inactive, Hsp70 activator inactive and STAT1 act inactive.
Screening CN(c1ccccc1)c1ccc(/C=C/[N+](=O)[O-])cc1 returned NF-kB neuron act inactive, APP transl inh 54, Wee1 degr inh inactive, APP 5'UTR act inactive, Hsp70 activator inactive and STAT1 act inactive.
N#C/C(=C/c1ccccc1)C(=O)NCc1ccccc1 was read as NF-kB neuron act inactive, APP transl inh inactive, Wee1 degr inh inactive, APP 5'UTR act inactive, Hsp70 activator inactive and STAT1 act inactive.
`O=C(OCc1nc2ccccc2s1)c1cccc(S(=O)(=O)N2CCOCC2)c1` gave NF-kB neuron act inactive, APP transl inh inactive, Wee1 degr inh inactive, APP 5'UTR act inactive, Hsp70 activator inactive and STAT1 act 130.
O=C(O)c1cc(S(=O)(=O)N2CCN(c3ccccn3)CC2)ccc1Cl was read as NF-kB neuron act inactive, APP transl inh inactive, Wee1 degr inh inactive, APP 5'UTR act inactive, Hsp70 activator inactive and STAT1 act inactive.
`COc1cc(O)sc1C=Nc1ccc(Cl)cc1` gave NF-kB neuron act inactive, APP transl inh inactive, Wee1 degr inh inactive, APP 5'UTR act inactive, Hsp70 activator inactive and STAT1 act 132.
`Nc1ccc(-c2nc3ccc(-c4nc5ccccc5o4)cc3[nH]2)cc1` gave NF-kB neuron act inactive, APP transl inh inactive, Wee1 degr inh inactive, APP 5'UTR act inactive, Hsp70 activator inactive and STAT1 act inactive.
Screening O=C(c1cc([N+](=O)[O-])ccc1N1CCOCC1)N1CCOCC1 returned NF-kB neuron act inactive, APP transl inh inactive, Wee1 degr inh inactive, APP 5'UTR act inactive, Hsp70 activator inactive and STAT1 act inactive.
Screening Cc1cc(/C=C2/C(=O)NN(c3ccccc3)C2=O)c(C)n1-c1cccc(O)c1 returned NF-kB neuron act inactive, APP transl inh inactive, Wee1 degr inh inactive, APP 5'UTR act 181, Hsp70 activator inactive and STAT1 act inactive.
CCOC(=O)COc1cccc2c(=O)n(CC(=O)NCCc3ccccc3)ccc12 was read as NF-kB neuron act inactive, APP transl inh inactive, Wee1 degr inh inactive, APP 5'UTR act inactive, Hsp70 activator inactive and STAT1 act inactive.
`COc1ccc(/C=N/NC(=O)c2cc(=O)[nH]c3ccccc23)cc1OC` gave NF-kB neuron act inactive, APP transl inh inactive, Wee1 degr inh inactive, APP 5'UTR act inactive, Hsp70 activator inactive and STAT1 act inactive.
`Cc1ccc(C)c(NC(=S)c2nc3ccccc3s2)c1` gave NF-kB neuron act inactive, APP transl inh inactive, Wee1 degr inh inactive, APP 5'UTR act inactive, Hsp70 activator inactive and STAT1 act inactive.
Cc1ccc(NC(=O)c2ccc3c(c2)OCCO3)cc1 was read as NF-kB neuron act 4.1, APP transl inh inactive, Wee1 degr inh inactive, APP 5'UTR act 145, Hsp70 activator inactive and STAT1 act inactive.
